Source: PubChem BioAssay
The sample as a whole holds a higher share of hits than the screen did.
PNC inhibitor = High Content Assay for Compounds that inhibit the Assembly of the Perinucleolar Compartment. activity change (PNC), negative = inhibition, % at 10 µM. AID 2417, 2010. 140,000 compounds, 3.1% hits. PC3M PTB-GFP, PNC prevalence imaging, 16 h; active compounds read low;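 active means readout at or below -70, meaning at least 70% loss of cells showing the perinucleolar compartment, a nuclear body marking cancer cells; inconclusive means readout between -30 and a set limit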;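 further: plate controls were DMSO wells for no effect and camptothecin positive control wells for full effect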
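Read-out is percentage of cells bearing a perinucleolar compartment, from automated 20x imaging of fixed, Hoechst-stained PC3M PTB-GFP cells. Cells were seeded 4 h, then exposed 16 h to compound (23 nl of library stock) in duplicate plates.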
HTT ATP protect = qHTS Multiplex Assay to Identify Dual Action Probes in a Cell Model of Huntington: Cytoprotection (ATP). PC12 HTT-Q103 induced, cytoprotection, ATP luminescence, 40 h. Potency, µM (highest dose often 56.4 µM), for inactives: cytoprotection (ATP increase), hits mostly activators. 230,000 compounds, 0.14% hits; further: potency means the concentration at half of the fitted maximal effect; % of control where 0% means no effect; nearly all actives have a fitted effect of over 45% in size
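PC12 cells with ecdysone-inducible HTT exon 1 Q103-GFP, induced with 100 nM tebufenozide and co-treated with library compounds in a dose series (1536-well, 1500 cells/well). Cytoprotection read as ATP content by ATPlite luminescence.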
HttQ103 aggreg = qHTS Multiplex Assay to Identify Dual Action Probes in a Cell Model of Huntington: Aggregate Formation (GFP). PC12 HttQ103-GFP aggregates, Acumen cytometry, 40 h. Potency, µM (titrated, usually from 46.1 µM), without a hit: at the highest dose activity change, negative = inhibition, usual class: inhibitors. 220,000 compounds, 1.1% hits. AID 1688, 2009; further: potency means the concentration at half of the fitted maximal effect; on the % scale 0 is the no-effect control and ±100 the full control effect; nearly all actives have a fitted effect of over 60% in size
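PC12 cells stably carrying ecdysone-inducible HTT exon 1 Q103–GFP were induced with tebufenozide (100 nM final) and treated with library compounds in titration. GFP aggregates in lysates were counted by laser scanning cytometry.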
Numbers without * were called inactive; ? = inconclusive; . = no result given; [ ] = another dose, or the depositor's remark. Unless noted, the call rests on the fitted dose curve; in most records, active means well fitted curve in the direction sought with a large enough effect; inconclusive means small, poorly fitted or top-dose-only effect, or another doubt; inactive means no such curve, though single readings can be large; an effect the other way counts as inactive or inconclusive.

SMILES	PNC inhibitor	HTT ATP protect	HttQ103 aggreg
Cn1cc(C(=O)NCc2cccs2)c(=O)c2cc(S(=O)(=O)N3CCCC3)ccc21	-4	.	11%
COc1ccc(C(=O)CC(=O)c2ccc(C(C)(C)C)cc2)cc1	.	-41%	2%
O=C(Nc1ccc(Cl)cc1)Nc1nnc(-c2ccncc2)s1	27	20%[10 µM]	?
COc1ccc(CCN2C(=O)C3C4CC(C5C(C(N)=O)=NOC45)C3C2=O)cc1OC (centres undefined)	59	3%	-3%
c1ccc(CCNc2nc(-c3ccncc3)nc3ccccc23)cc1	.	11%[10 µM]	-22%[9.22 µM]
COc1ccc(S(=O)(=O)N(C)CC(=O)Nc2c(F)cccc2F)cc1	-103*	2%[10 µM]	7%
CCOC(=S)N/C(=N\S(=O)(=O)c1ccccc1)c1ccccc1	-100*	37%[10 µM]	20%
NC(=O)N1OCC2COc3ccc4ccccc4c3C21 (centres undefined)	-10	9%	10%[9.22 µM]
COc1ccc(/C=N/n2c(C)nnc2C)c(OC)c1OC	0	-5%	19%
O=C(COC(=O)Cn1cnc2ccccc21)NCCc1ccccc1	-83*	7%[10 µM]	-1%
CC(=O)C1C(=O)c2c(cccc2[N+](=O)[O-])C1=Nc1ccc(S(N)(=O)=O)cc1 (centres undefined)	.	6%[10 µM]	-6%[9.22 µM]
Cn1c(COc2ccccc2)nnc1SCc1cc(=O)[nH]c2ccccc12	-107*	-29%[10 µM]	-5%
CCOC(=O)C1=C(C)N(C)C(=S)NC1c1ccc(Cl)cc1 (centres undefined)	-17	.	20µM*
CCOCCCNC(=O)CSCc1nc(-c2ccc(SC)cc2)oc1C	.	-40%	-5%
Oc1ccc(Cl)cc1C=Nc1ccccc1Br	25	4%[10 µM]	-6%
COc1ccc(-n2nnc3c(=O)n(Cc4cc(C)ccc4C)cnc32)cc1	-4	-24%[0.074 µM]	15%
Cc1ccccc1C(=O)Nc1nnc(-c2ccc(F)cc2)o1	-16	-47%	10µM*
CCn1nc(C)c(NS(=O)(=O)c2ccc(C)cc2)c1C	-100*	0%[10 µM]	?
COc1cc(C(=O)ON=C2C=C(C)C(=O)C(C)=C2)cc(OC)c1OC	-16	15%[10 µM]	?
CC1CCN(S(=O)(=O)c2cc(Cl)ccc2Br)CC1	41	-12%[0.074 µM]	?
O=C(NCc1cccs1)C(=O)NCC1OCCCN1S(=O)(=O)c1cccs1 (centres undefined)	.	-32%	17%
O=C(CC(=O)NC1CCCCC1)N/N=C/c1ccccc1Cl	34	42%[10 µM]	11%
COc1ccccc1C(=O)Nc1ccc(C2=NNC(=O)CC2C)cc1 (centres undefined)	-114*	.	29%
CCn1cc(C(=O)NCCN(C)CCc2ccccc2)c(=O)c2cc(S(=O)(=O)N(C)C)ccc21	?	0%[10 µM]	9%
CC1CN(c2oc(COc3ccc(Cl)cc3Cl)nc2C#N)CC(C)O1 (centres undefined)	-100*	-5%[10 µM]	-1%
SMILES	PNC inhibitor	HTT ATP protect	HttQ103 aggreg
CC(C)c1ccc(N2C(=O)CC(Sc3nc4ccccc4o3)C2=O)cc1 (centres undefined)	24	-148%	3.5µM*
Cc1ccc(OCCn2cc(C(=S)N3CCCC3)c3ccccc32)cc1C	-106*	-14%[10 µM]	?
O=C(NCCCn1ccnc1)c1cc(-c2ccc3c(c2)OCO3)on1	-91*	-6%	-1%
CS(=O)(=O)c1ccc(Cl)c(NC(=O)c2cccc(Br)c2)c1	14	-19%[10 µM]	-16%
COCCNC(=O)CSCc1nc(-c2ccc(SC)cc2)oc1C	-89*	-46%	6%
O=C(N/N=C/c1ccccc1[N+](=O)[O-])c1ccc2c(c1)OCCO2	.	-92%[10 µM]	-16%[9.22 µM]
COc1ccc(NC(=O)C(NC(=O)CC2NC(=O)NC2=O)c2ccccc2)cc1 (centres undefined)	-115*	7%[10 µM]	10%
Cc1nc2ccccn2c1/C(O)=C1\C(=O)C(=O)N(CCN(C)C)C1c1cccnc1 (centres undefined)	9	3%	8%
COCCn1c(SCC(=O)Nc2nnc(C)s2)nnc1-c1c[nH]c2ccccc12	17	-12%[0.074 µM]	-6%
O=S(=O)(NC1=NCCCCCC1)c1cccs1	16	-9%[4.97 µM]	0%
C/C(=N\NC(=O)c1cc(-c2cccnc2)nc2ccccc12)c1ccc(O)cc1O	-92*	.	4%
O=C(CNC(=O)c1ccc(F)cc1)N/N=C/c1cc(Br)ccc1OCc1ccccc1	19	.	?
CN(Cc1ccccc1)C(=O)COC(=O)c1ccc(S(=O)(=O)N(C)C)cc1	.	11%	-9%
Fc1ccccc1CSc1ncn[nH]1	-100*	4%[10 µM]	-11%
Clc1ccc(-c2csc(N3CCN(c4ccccc4)CC3)n2)cc1	28	-12%	9%
COc1ccc2cc(C(N)=O)c(=Nc3ccccc3)oc2c1	.	-1%	-18%
Cc1cc(C(=O)CSc2nnnn2-c2ccccc2)c(C)n1-c1ccc2c(c1)OCO2	-27	.	1%
O=C(NCc1ccc2c(c1)OCO2)C(=S)N1CCOCC1	.	-49%	20%[9.22 µM]
O=C(NC1CCCCCCC1)c1ccccc1-c1ccccc1	-113*	.	-7%
CC1CC(=O)C2=C(C1)OC(N)=C(C#N)C2c1coc2ccccc2c1=O (centres undefined)	8	9%[1.9 µM]	7%
COCCN1Cc2cccc(C(=O)Nc3c(C)cc(C)cc3C)c2C1=O	?	-25%	?
COc1ccc(-c2nnc3ccc(SCC(=O)NCC4CCCO4)nn23)cc1 (centres undefined)	29	9%[10 µM]	-18%
CC(NCCc1ccc(O)cc1)C(O)c1ccc(O)cc1 (centres undefined)	-4	-52%	6%
CCN(CC)CCNC(=O)C12CC3CC(C)(CC(C)(C3)C1)C2	?	-6%	7%
O=C(O)CCCNC(=O)CC1S/C(=N/N=C/c2ccccc2O)NC1=O (centres undefined)	.	11%[10 µM]	14%
SMILES	PNC inhibitor	HTT ATP protect	HttQ103 aggreg
Brc1ccc(C2=CC(c3cccs3)n3ncnc3N2)cc1 (centres undefined)	3	-54%	?
COc1ccc(C(=O)N2CCc3cc(OC)c(OC)cc3C2)cc1OC	32	-21%	0%
Cc1occc1-c1nnc(SCC(=O)NCc2cccs2)n1CC1CCCO1 (centres undefined)	?	-13%[10 µM]	-2%
Cc1cc([N+](=O)[O-])nn1CC(=O)Nc1sc2c(c1C(N)=O)CCCC2	.	27%[10 µM]	5%
CCOC(=O)CSc1nc(N)c(C(=O)Nc2ccc(N(C)C)cc2)s1	?	-64%	5%
O=[N+]([O-])c1cc(C(F)(F)F)ccc1N/N=C/c1cc2ccccc2nc1Cl	102	-20%	6%
CN1CCc2c(sc3c2c(=O)n(-c2ccccc2)c2nnc(SCc4ccc(Cl)cc4)n32)C1	63	-49%[0.074 µM]	5%
O=C(CSc1nnc(CCCOc2ccc(Cl)cc2Cl)o1)Nc1ccc(C(=O)O)cc1	-86*	.	11%
